{"source": "ChEMBL document CHEMBL3988442", "about": "“University of Dundee, Small-Polar-MMV Screening Library” (2021)", "note": "Out of some 48,000 compounds screened, about 13,000 (27%) showed an effect of 50% or more. The list shows a part of the results."}
{"tested_on": "Wolbachia pipientis", "experiment": "Anti-Wolbachia Cell-Based Screen", "format": "functional", "parameters": "scale not given: in the data most compounds retested in dose-response had high values", "conditions": "5 µM", "units": {"Percent Effect": "%"}}
{"compound": "COc1cc(C2SCC(=O)Nc3ccsc32)cc(OC)c1OC", "note": "(centres undefined)", "Percent Effect": -0.744}
{"compound": "CN1CCN2C(=O)N(c3ccccc3)C[C@H]2C1", "Percent Effect": 3.165}
{"compound": "Clc1cc(CN2CCCN3CCCC3C2)c2ncccc2c1", "note": "(centres undefined)", "Percent Effect": -2.153}
{"compound": "COc1cc(N2C[C@H]3CN(Cc4ccccn4)C[C@H]3C2)ncn1.O=C(O)C(F)(F)F", "Percent Effect": 127.8}
{"compound": "CC[C@@H]1N(CC2CC2)CCC[C@]12CCC(=O)N2.O=C(O)C(F)(F)F", "Percent Effect": -18.87}
{"compound": "CO[C@H]1CCN(Cc2cccs2)[C@@H]2CN(Cc3ccncc3)C[C@H]12.O=C(O)C(F)(F)F.O=C(O)C(F)(F)F.O=C(O)C(F)(F)F", "Percent Effect": 110}
{"compound": "COCCn1c(C(=O)NCc2n[nH]c(C)n2)cc2ccccc21", "Percent Effect": -4.273}
{"compound": "Cc1ccsc1CN1C[C@@H]2CN(Cc3cccnc3)CCO[C@@H]2C1.O=C(O)C(F)(F)F.O=C(O)C(F)(F)F.O=C(O)C(F)(F)F", "Percent Effect": 13.17}
{"compound": "Cc1cc(CN2C[C@@H]3COC[C@]3(CNC(=O)N3CCCC3)C2)no1.O=C(O)C(F)(F)F", "Percent Effect": -10.59}
{"compound": "COC(=O)c1ccc(C2SCC(=O)Nc3ccsc32)cc1", "note": "(centres undefined)", "Percent Effect": -2.415}
{"compound": "O=C(O)C(F)(F)F.O=C(O)C(F)(F)F.c1ccc(O[C@H]2CO[C@@]3(CCCN(Cc4nccs4)C3)C2)nc1", "Percent Effect": 12.82}
{"compound": "Cc1nc(CC(=O)N2CCCC[C@H](N(C)C)C2)cs1", "Percent Effect": 105.8}
{"compound": "CS(=O)(=O)N1CCC2(CCCN(Cc3ccccn3)C2)CC1.O=C(O)C(F)(F)F", "Percent Effect": 4.513}
{"compound": "CN(C)C(=O)COC[C@@]12CCC[C@@H]1CNC2.O=C(O)C(F)(F)F", "Percent Effect": -7.185}
{"compound": "Cc1nc(CN2CC[C@H]3[C@H]2CCN3c2ncccn2)cs1.O=C(O)C(F)(F)F.O=C(O)C(F)(F)F.O=C(O)C(F)(F)F", "Percent Effect": -7.266}
{"compound": "C[C@H]1CN2C[C@H](O)CC2CN1Cc1ccncc1", "note": "(some centres undefined)", "Percent Effect": 120.2}
{"compound": "CCNC(=O)[C@H]1CN(Cc2ccccc2)C[C@@H]1C(=O)c1ccccc1", "Percent Effect": 155}
{"compound": "CCNC(=O)c1cn(C(C)(C)C)c2ncccc12", "Percent Effect": 133.4}
{"compound": "CC(C)=CCN1CCN(C(=O)COc2ccccc2)[C@H]2CS(=O)(=O)C[C@H]21", "Percent Effect": -38.59}
{"compound": "CNC(=O)[C@@H]1[C@H]2CNCCN2C[C@H]1c1ccccc1", "Percent Effect": 84.83}
{"compound": "CN(C)C[C@]12COC[C@H]1CN(Cc1ccccn1)C2.O=C(O)C(F)(F)F.O=C(O)C(F)(F)F.O=C(O)C(F)(F)F", "Percent Effect": -16.37}
{"compound": "Cc1ccnc(CC(C)N(C)Cc2ccc3c(c2)CCO3)c1", "note": "(centres undefined)", "Percent Effect": 8.665}
{"compound": "CCCNC1(c2ccc(Cl)cc2)CCOCC1", "Percent Effect": -6.475}
{"compound": "N#Cc1ccc(NC2CCN(c3ncccn3)CC2)cc1Cl", "Percent Effect": -9.238}
{"compound": "O=C(c1ccno1)N1CC[C@@H]2CN(C3CCOCC3)CCO[C@@H]2C1", "Percent Effect": 85.56}
{"compound": "O=C1CSC(c2ccncc2)c2c[nH]nc2N1", "note": "(centres undefined)", "Percent Effect": 107.2}
{"compound": "CS(=O)(=O)NCc1cncc2c1CCN(CC1CCOC1)C2.Cl.Cl", "note": "(centres undefined)", "Percent Effect": -2.425}
{"compound": "N#Cc1cccc(CN2CCO[C@@H]3CNC[C@@H]32)c1", "Percent Effect": -0.4846}
{"compound": "CC1CCN(CC(=O)N(Cc2ccccc2)Cc2nccs2)C1=O", "note": "(centres undefined)", "Percent Effect": 108.7}
{"compound": "O=C(O)C(F)(F)F.O=C(O)C(F)(F)F.c1cnc(NC[C@H]2OC[C@@H]3CCN(Cc4ccsc4)C[C@@H]32)nc1", "Percent Effect": 103.6}
{"compound": "CC(=O)N1CC2(CCNCC2)c2cc(Cl)ccc21.Cl", "Percent Effect": 94.12}
{"compound": "O=C(CCc1ccsc1)N1CCC(C(=O)O)(c2ccccc2)CC1", "Percent Effect": 7.958}
{"compound": "COc1ncnc(N)c1CNCCc1ccccc1", "Percent Effect": 127.7}
{"compound": "Cc1ccc(N2CC[C@@H]3CN(Cc4c[nH]cn4)C[C@@H]3C2)nn1", "Percent Effect": -8.039}
{"compound": "COCC(=O)NC(C)Cc1cccc(Br)c1", "note": "(centres undefined)", "Percent Effect": -14.37}
{"compound": "Cc1noc(C)c1CN1C(=O)[C@H]2CC[C@@H]1CN(Cc1ncc[nH]1)C2", "Percent Effect": -9.267}
{"compound": "COc1ccc(F)cc1C(=O)C1CCCN(Cc2cnc(C)s2)C1", "note": "(centres undefined)", "Percent Effect": -11.09}
{"compound": "Cc1cc(C)nc(C2CCCNC2)n1.Cl.Cl", "note": "(centres undefined)", "Percent Effect": 131.4}
{"compound": "CC(C)NC(=O)[C@H]1C[C@@H]2[C@@H](C1)OCCN2Cc1ccncc1", "Percent Effect": -4.174}
{"compound": "CN1CCC(c2cncc(N(C)C)n2)CC1", "Percent Effect": 94.73}
{"compound": "COc1ncccc1CN1C[C@H]2CCN(c3ncccn3)C[C@H]2C1.O=C(O)C(F)(F)F", "Percent Effect": 102}
{"compound": "O=C(O)C(F)(F)F.c1cnc(N2CCOCC3(CCCN(Cc4cc[nH]n4)C3)C2)nc1", "note": "(centres undefined)", "Percent Effect": -14.28}
{"compound": "CNC(=O)[C@@H]1C[C@H]2CN(c3ncccn3)C[C@H]2N1C(C)C.O=C(O)C(F)(F)F.O=C(O)C(F)(F)F", "Percent Effect": -5.727}
{"compound": "Cc1cc(CN2C[C@@H]3CN(C(=O)c4ccco4)CCO[C@@H]3C2)no1.O=C(O)C(F)(F)F", "Percent Effect": -7.73}
{"compound": "Cc1nc(CC(=O)N(C)C2CCCN(CCc3ccccc3)C2)cs1", "note": "(centres undefined)", "Percent Effect": 10.74}
{"compound": "O=C(O)C(F)(F)F.O=C(O)C(F)(F)F.O=C(O)C(F)(F)F.c1ccc(CN2C[C@@H]3CCCO[C@@H]3[C@H](Nc3ccccn3)C2)nc1", "Percent Effect": -7.621}
{"compound": "COc1ccc(CC(C)Nc2cccc(F)c2)cc1", "note": "(centres undefined)", "Percent Effect": 103.5}
{"compound": "O=C(CCc1nccs1)N1CCC(C(=O)O)(c2ccccc2)CC1", "Percent Effect": 4.146}
{"compound": "Cc1noc(C)c1CN1CCCC2(C1)CN(c1nncs1)CCO2", "note": "(centres undefined)", "Percent Effect": -8.738}
{"compound": "CCOCCN1C[C@@H]2CCCO[C@@H]2[C@H](NC(=O)c2cnoc2C)C1.O=C(O)C(F)(F)F", "Percent Effect": 102.3}
{"compound": "Cc1ncc2c(c1CNC(=O)C1(C)CCCO1)CCNC2", "note": "(centres undefined)", "Percent Effect": 2.031}
{"compound": "c1cc(CN2CCN(Cc3ccon3)C3(CCCCC3)C2)no1", "Percent Effect": -15.56}
{"compound": "O=C(O)C(F)(F)F.O=C(O)C(F)(F)F.O=C(O)C(F)(F)F.O=C(O)C(F)(F)F.c1cc(CN2C[C@@H]3OCCN(CCN4CCCC4)[C@@H]3C2)ccn1", "Percent Effect": 0.06106}
{"compound": "CS(=O)(=O)N1CCO[C@@H]2CN(Cc3ccncc3)C[C@@H]2C1.O=C(O)C(F)(F)F.O=C(O)C(F)(F)F", "Percent Effect": 13.84}
{"compound": "Cc1cccnc1CC(C)NC1CCSCC1", "note": "(centres undefined)", "Percent Effect": -10.51}
{"compound": "Cc1ccc(O[C@@H]2C[C@H]3CN(c4ncc(F)cn4)CCN3C2)cc1.O=C(O)C(F)(F)F.O=C(O)C(F)(F)F", "Percent Effect": 83.44}
{"compound": "CN(c1ncccc1C#N)C1CCN(CCc2ccccn2)CC1", "Percent Effect": 3.648}
{"compound": "Cc1cc(NC2CC3(CCN(Cc4ncccc4F)C3)C2)ncn1", "note": "(centres undefined)", "Percent Effect": 100.5}
{"compound": "CN(CCc1ccccc1)Cc1nc2c(cnn2C)c(=O)[nH]1", "Percent Effect": 101}
{"compound": "COCCN1CCO[C@H]2CN(C(=O)c3ccncc3F)C[C@H]21.O=C(O)C(F)(F)F", "Percent Effect": -13.21}
{"compound": "O=C(O)C(F)(F)F.O=C(O)C(F)(F)F.O=S(=O)(C1CC1)N1CCC2(CCCN(Cc3ccccn3)C2)C1", "note": "(centres undefined)", "Percent Effect": 113.2}
{"compound": "Cn1cc(CN2CC[C@H]3[C@H]2CC(=O)N3Cc2ccncc2)cn1", "Percent Effect": 97.58}
{"compound": "O=S(=O)(NC[C@H]1C[C@@H]2CCN1C[C@@H]2CN1CCCC1)c1ccc(Cl)cc1", "Percent Effect": 14.89}
{"compound": "CC(C)CN1CCCC2(CCN(c3ccccn3)C2)C1.O=C(O)C(F)(F)F", "note": "(centres undefined)", "Percent Effect": 0.9995}
{"compound": "Cc1cccc(CN2CC[C@@H]3[C@@H]2CCN3C(=O)Cc2ccsc2)n1.O=C(O)C(F)(F)F.O=C(O)C(F)(F)F", "Percent Effect": 119.7}
{"compound": "CCN1CCc2c(CNC(=O)c3nccn3C)cncc2C1.Cl.Cl.Cl", "Percent Effect": 11.07}
{"compound": "CN(C)C(=O)CN1C[C@@H]2CC[C@H](C1)N(C(=O)Cc1ccccc1Cl)C2", "Percent Effect": -1.206}
{"compound": "COCCN1CCC2(COCc3cnc(-c4ccccc4)nc32)C1.O=C(O)C(F)(F)F", "note": "(centres undefined)", "Percent Effect": 89.12}
{"compound": "Cc1cc(CC(=O)N2CCN(CC(C)C)[C@@H]3CS(=O)(=O)C[C@@H]32)ccc1F", "Percent Effect": -16.98}
{"compound": "O=C(O)C(F)(F)F.c1cncc(CN2C[C@H]3CCC[C@@H](CNc4cnccn4)[C@H]3C2)c1", "Percent Effect": 134.5}
{"compound": "O=C(O)C(F)(F)F.c1ccc(NC[C@@H]2CCC[C@@H]3CN(Cc4cccnc4)C[C@@H]32)nc1", "Percent Effect": 90.18}
{"compound": "Cn1cc(C(=O)N2CC[C@@H]3[C@@H]2CCN3Cc2ccncc2)cn1.O=C(O)C(F)(F)F.O=C(O)C(F)(F)F", "Percent Effect": 8.346}
{"compound": "Cc1noc(C)c1CN1C(=O)[C@H]2CC[C@@H]1CN(Cc1nccs1)C2", "Percent Effect": -3.876}
{"compound": "Cc1cnc(N2CCN3C[C@H](OCc4ccccn4)C[C@H]3C2)nc1.O=C(O)C(F)(F)F.O=C(O)C(F)(F)F", "Percent Effect": 0.855}
{"compound": "CN(c1ncccc1C#N)C1CCN(CCc2ccncc2)CC1", "Percent Effect": -9.489}
{"compound": "CCCN1C[C@H]2CC[C@@H]1CN(C(=O)Cc1c(C)nc(CC)[nH]c1=O)C2", "Percent Effect": 6.983}
{"compound": "CC[C@H]1CN2CC[C@H]1C[C@@H]2CNCc1ccc(OC(F)(F)F)cc1", "Percent Effect": -1.711}
{"compound": "Cn1ncc2c(N3CCCC4(CCNC4)C3)nc(C(C)(C)C)nc21", "note": "(centres undefined)", "Percent Effect": 8.536}
{"compound": "Cc1ccc2c(n1)N(CC1CC1)CCN(Cc1ccco1)C2.O=C(O)C(F)(F)F.O=C(O)C(F)(F)F", "Percent Effect": 13.96}
{"compound": "COCCN1C[C@H]2CCC[C@@H](CNc3ncccn3)[C@H]2C1.O=C(O)C(F)(F)F.O=C(O)C(F)(F)F", "Percent Effect": 1.407}
{"compound": "CC(C)n1[nH]c(=O)c2c1NC(=O)CSC2c1ccc(OCC(N)=O)cc1", "note": "(centres undefined)", "Percent Effect": 116.2}
{"compound": "CN1CCN(Cc2ccco2)Cc2cccnc21", "Percent Effect": 10.4}
{"compound": "COc1ncccc1CN1CC[C@H]2[C@H]1CCN2CCN(C)C.O=C(O)C(F)(F)F.O=C(O)C(F)(F)F.O=C(O)C(F)(F)F.O=C(O)C(F)(F)F", "Percent Effect": -2.708}
{"compound": "O=C(O)C(F)(F)F.O=C(O)C(F)(F)F.O=C1N(c2ccsc2)CCC12CCCN(Cc1cccnc1)C2", "note": "(centres undefined)", "Percent Effect": 4.008}
{"compound": "O=C(c1c[nH]c(=O)c(Cl)c1)N1C[C@@H]2CC[C@H](C1)N(CC1CCC1)C2", "Percent Effect": 97.45}
{"compound": "CC(C)c1cc(C(=O)N2CCN(C)[C@@H]3CS(=O)(=O)C[C@@H]32)no1", "Percent Effect": -18.46}
{"compound": "CN1CCCC1c1ccc(N2CCOCC2)cn1", "note": "(centres undefined)", "Percent Effect": 81.49}
{"compound": "Cc1c(CN2CCCC(C(=O)c3ccccc3)C2)cc(C#N)n1C", "note": "(centres undefined)", "Percent Effect": -33.94}
{"compound": "COCCN1CCN(c2cccc(C)n2)Cc2ccc(C)nc21.O=C(O)C(F)(F)F.O=C(O)C(F)(F)F", "Percent Effect": 115.7}
